CD40 NFkB inh = inhibitors of CD40-induced NF-kB signaling, primary screen, BL2 cells, luciferase reporter, single point; CD40L-induced, 4 h; inhibition, % at 10 µM; 83,000 compounds, 0.94% hits; AID 1053188, 2014;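 active = mean inhibition of at least 50% with a set share of replicates also reaching that level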
A number is an active result; 0 = inactive; [ ] = another dose, or the depositor's remark. The full list was thinned out, with hits kept by preference.

SMILES | CD40 NFkB inh
CCN(CC)CCCNS(=O)(=O)c1ccc(OC)cc1 | 0
OC[C@H]1[C@H](c2ccc(C#Cc3ccccc3F)cc2)[C@H]2CN(Cc3cncnc3)CCCCN21 | 0
N#C[C@@H]1[C@H](c2ccc(C#Cc3ccccc3F)cc2)[C@H](CO)N1C(=O)C1CCCC1 | 0
COC(=O)C[C@@H]1C[C@@H]2c3cc(NS(C)(=O)=O)ccc3O[C@@H]2[C@@H](CO)O1 | 0
C[C@H]1CN(C)C(=O)c2ccccc2O[C@@H]1CN(C)S(C)(=O)=O | 0
CC1CC(Nc2ccccc2)c2ccccc2N1C(=O)c1cccnc1 (stereo not drawn) | 0
O=C1NCCOCn2nncc2CC[C@@H]1Cc1ccccc1 | 0
O=C(Nc1nc(-c2ccc3c(c2)OCCO3)cs1)c1ccco1 | 0
O=C(Nc1nc2c(s1)CCCC2)c1cccnc1 | 0
Cn1cnnc1SCc1ccc(C(=O)NN)cc1 | 0
O=C(O)C[C@@H]1C[C@@H]2c3cc(NC(=O)Cc4ccncc4)ccc3O[C@@H]2[C@H](CO)O1 | 0
C[C@@H]1CN(C)C(=O)Cc2cc(NS(C)(=O)=O)ccc2O[C@@H]1CN(C)C | 0
COc1ccc(C2CC2/C(C)=N/OC(=O)c2cccs2)cc1 (stereo not drawn) | 0
O=C(C[C@H]1C[C@H]2c3cc(NC(=O)Nc4ccccc4F)ccc3O[C@H]2[C@@H](CO)O1)NCc1ccc2c(c1)OCO2 | 0
CC(/C=C1\SC(=O)N(CCCC(=O)O)C1=O)=C\c1ccccc1 | 48
CN1C(=O)c2cc(NC(=O)C3CC3)ccc2OC[C@@H]2O[C@@H](CC(=O)NCCc3ccncc3)CC[C@H]21 | 0
O=C(/C=C\Nc1ccccc1Br)c1ccc2c(c1)OCO2 | 57
COc1ccccc1NC(=O)N(C)C[C@@H]1OCc2ccccc2-c2ccccc2C(=O)N([C@H](C)CO)C[C@@H]1C | 0
COc1ccc2c3c([nH]c2c1)[C@@H](CO)N(C(=O)Nc1ccc(F)cc1)CC31CCN(C(=O)Cc2ccncc2)CC1 | 0
CN1CCCCN2[C@H](CO)[C@@H](c3ccc(-c4ccc(F)cc4)cc3)[C@@H]2C1 | 0
O=C(O)c1ccc(Nc2nc3c(s2)CCCC3)cc1 | 72.0
N#C[C@@H]1[C@@H](c2ccccc2C2=CCCC2)[C@@H](CO)N1C(=O)NC1CCCC1 | 0
CO[C@@H]1CN(C)C(=O)c2cc(NC(=O)C3CCC3)ccc2OC[C@H](C)N(Cc2ccc(F)cc2)C[C@@H]1C | 0
COc1ccc(C(=O)O/N=C(/C)c2cccs2)cc1 | 58.6
O=C(C1CCCC1)N1CC(=O)N2[C@H](CO)[C@@H](c3ccc(C#CCc4ccccc4)cc3)[C@H]2C1 | 0
SMILES | CD40 NFkB inh
C[C@@H]1CN([C@H](C)CO)C(=O)c2c(c3ccccc3n2C)-c2ccccc2CO[C@@H]1CN(C)S(=O)(=O)c1cccc(F)c1 | 0
C[C@@H]1CN(C)C(=O)c2cc(N(C)C)ccc2O[C@@H]1CN(C)C(=O)OC(C)(C)C | 0
COc1ccc(S(=O)(=O)Nc2ccc3c(c2)C(=O)N([C@H](C)CO)C[C@@H](C)[C@H](CN(C)C(=O)Nc2ccc(C(F)(F)F)cc2)OCCCC[C@@H](C)O3)cc1 | 0
C[C@@H]1CCCCO[C@H](CN(C)Cc2ccc(Cl)c(Cl)c2)[C@@H](C)CN([C@@H](C)CO)C(=O)c2cc(NC(=O)Cc3ccccc3)ccc2O1 | 0
C[C@@H]1CN([C@H](C)CO)C(=O)c2ccccc2-c2ccccc2CO[C@@H]1CN(C)Cc1ccccc1C(F)(F)F | 82.6[25 µM]
O=S(=O)(c1cccc(F)c1)N1[C@@H]2CNC[C@H]1C2c1ccc(/C=C/c2ccccc2)cc1 (stereo partly drawn) | 0
CC(C)NC(=O)N(C)C[C@H]1Oc2c(N)cccc2C(=O)N(C)C[C@H]1C | 0
COc1ccc(S(=O)(=O)N(C)C[C@H]2OCc3ccccc3-c3c(n(C)c4ccccc34)C(=O)N([C@H](C)CO)C[C@H]2C)cc1 | 0
CO[C@H](CN(C)S(=O)(=O)c1ccc(C)cc1)[C@H](C)CN(C(=O)Nc1ccccc1F)[C@H](C)CO | 0
C[C@@H]1CCCCO[C@@H](CN(C)C(=O)Nc2ccccc2)[C@@H](C)CN([C@@H](C)CO)C(=O)c2cc(NC(=O)Nc3ccc4c(c3)OCO4)ccc2O1 | 0
CS(=O)(=O)N1[C@@H]2Cn3c(ccc(-c4ccccc4)c3=O)[C@H]1[C@@H](C(=O)NCC1CC1)[C@@H]2CO | 0
N#C[C@H]1[C@H](c2ccc(C#Cc3ccccc3F)cc2)[C@H](CO)N1C(=O)C1CC1 | 63[25 µM]
CCc1ccc(C(=O)COC(=O)CNC(=O)C2CCCCC2)cc1 | 65.8
CCC(=O)N1CCCCN2[C@H](CO)[C@H](c3ccc(C#Cc4ccccc4)cc3)[C@@H]2C1 | 0
CSc1ccc2c(c1)N(CCC1CCCCN1C)c1ccccc1S2 (stereo not drawn) | 74
N#C[C@H]1[C@H](c2ccc(-c3cccc(F)c3)cc2)[C@H](CO)N1C(=O)NC1CCCC1 | 52[25 µM]
C[C@@H]1CN([C@H](C)CO)C(=O)CCCn2cc(nn2)CO[C@@H]1CN(C)C(=O)c1ccncc1 | 0
N#C[C@@H]1[C@H](c2ccc(-c3cccc(F)c3)cc2)[C@H](CO)N1C(=O)NC1CCCC1 | 0
CN(C)C(=O)c1ccc(-c2ccccc2[C@@H]2[C@@H](CO)N(C(=O)C3CC3)[C@H]2C#N)cc1 | 0
CNC[C@H]1Oc2c(NS(C)(=O)=O)cccc2C(=O)N(C)C[C@@H]1C | 0
C[C@H]1CN([C@@H](C)CO)C(=O)c2ccccc2-c2ccccc2CO[C@H]1CN(C)C(=O)Cc1ccccc1 | 0
COc1ccccc1C#Cc1ccc([C@@H]2[C@@H](CO)N3CCCCN(CCC(F)(F)F)C[C@@H]23)cc1 | 0
O=C(c1ccccc1F)N1CC(=O)N2[C@@H](CO)[C@H](c3ccc(C#Cc4ccccc4)cc3)[C@@H]2C1 | 0
CC(=O)N1[C@H](CN(CC(C)C)C(=O)c2ccccn2)[C@H](c2ccccc2)[C@@H]1CO | 0
COc1ccccc1-c1ccc2c(c1)[C@H]1[C@H](CCN1C(=O)CN1CCOCC1)[C@H](CO)N2C | 0
Cc1onc(-c2ccccc2)c1C(=O)Oc1ccccc1 | 0
CN(C)C(=O)c1cccc(-c2ccc3c(c2)[C@@H]2[C@@H](CCN2C(=O)C2CCCCC2)[C@@H](CO)N3)c1 | 0
CC(=O)Nc1cccc2c1O[C@@H](CN(C)C(=O)OC(C)(C)C)[C@H](C)CN(C)C2=O | 0
COc1ccc(C(=O)NC2c3ccccc3-c3ccccc32)cc1 | 0
CC1CC(C)C(=NNC(N)=O)C(C(O)CC2CCC(=O)NC2=O)C1 (stereo not drawn) | 56
